From PubChem BioAssay (NCATS) come the findings set out here.

One test in a line: qHTS profiling of the MIPE4 collection as inhibitors of Plasmodium falciparum (HB3) proliferation (AID 743347).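 Note: plate controls were DMSO vehicle wells for no effect and artemisinin wells for full effect.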 Conditions: P. falciparum HB3 in erythrocytes, SYBR Green DNA, 72 h; at 28.5 µM (top of the series) unless noted. In outline: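 Erythrocytes infected with P. falciparum (0.3% parasitemia, 2.5% hematocrit) incubated with compounds 72 h at 37 C, 5% CO2. Lysis with saponin/Triton buffer containing SYBR Green I, overnight at room temperature in the dark; DNA fluorescence (485/535 nm) normalised to 0.29 uM artemisinin and DMSO.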
Regarding `CCCNCC(O)COc1ccccc1C(=O)CCc1ccccc1` (configuration not stated), the growth, % of control was 6.85%. As for `Cc1cnc(C(=O)NCCc2ccc(S(=O)(=O)NC(=O)NC3CCCCC3)cc2)cn1`, the growth, % of control is 3.73%.

For the molecule `NC12CC3CC(CC(C3)C1)C2`, the growth, % of control was determined as 4.58%. In turn, `Nc1nc2c(ncn2COC(CO)CO)c(=O)[nH]1` came in with a growth, % of control of 49%. The molecule `C[C@H]1c2cccc(O)c2C(O)=C2C(=O)[C@]3(O)C(O)=C(C(N)=O)C(=O)[C@@H](N(C)C)[C@@H]3[C@@H](O)[C@@H]21` had a growth, % of control of 12.4%. The molecule `CC1COc2c(N3CCN(C)CC3)c(F)cc3c(=O)c(C(=O)O)cn1c23` (configuration not stated) yielded a growth, % of control of 76.3%. With `NCCc1cnc[nH]1`, the growth, % of control is 108%. `CC(C)(C)C(=O)Oc1ccc(S(=O)(=O)Nc2ccccc2C(=O)NCC(=O)O)cc1` showed a growth, % of control of 67.9%. In turn, `NC(CO)C(=O)NNCc1ccc(O)c(O)c1O` (configuration not stated) yielded a growth, % of control of 99.5%. As for `CN(Cc1cnc2nc(N)nc(N)c2n1)c1ccc(C(=O)N[C@@H](CCC(=O)O)C(=O)O)cc1`, the growth, % of control is 19.5%. In turn, `CC1(CN2CCC(n3c(=O)[nH]c4ccccc43)CC2)OCc2ccccc2-n2cccc21` (configuration not stated) showed a growth, % of control of 7.33%. Still for that read-out and setting: as for `OCCN1CCN(CCCN2c3ccccc3Sc3ccc(C(F)(F)F)cc32)CC1`, the figure is 10.5%. In turn, `Fc1ccc([C@@H]2CCNC[C@H]2COc2ccc3c(c2)OCO3)cc1` registered a growth, % of control of 58.5%. For `CN1C(C(=O)Nc2ccccn2)=C(O)c2ccccc2S1(=O)=O`, the growth, % of control amounted to 90.6%. Still for that read-out and setting: as for `CCOC(=O)C(C)(C)Oc1ccc(Cl)cc1`, the figure is 104%; as for `Cc1cc(C(C)(C)C)c(O)c(C)c1CC1=NCCN1`, 98.3%; as for `CC(=O)OCC(CCn1cnc2cnc(N)nc21)COC(C)=O`, 98.2%. In the case of `Cc1cn([C@H]2C[C@H](N=[N+]=[N-])[C@@H](CO)O2)c(=O)[nH]c1=O`, the growth, % of control was found to be 588%.

Take `O=C(c1ccc(OCCN2CCCCC2)cc1)c1c(-c2ccc(O)cc2)sc2cc(O)ccc12`: the growth, % of control was found to be 9.13%. The molecule `NC(=O)NO` yielded a growth, % of control of 96.8%. Still for that read-out and setting: to `CCCCc1oc2ccccc2c1C(=O)c1cc(I)c(OCCN(CC)CC)c(I)c1` belongs 8.19%; to `COc1cc2nc(N(C)CCCNC(=O)C3CCCO3)nc(N)c2cc1OC` (configuration not stated), 67.3%. Still for that read-out and setting: as for `COc1ccccc1OCCNCC(O)COc1cccc2[nH]c3ccccc3c12` (configuration not stated), the figure is 5.04%. `CC(C)Cc1ccc(C(C)C(=O)O)cc1` (configuration not stated) had a growth, % of control of 94.2% [at 9.64 µM]. The molecule `Cc1ccccc1N1C(=O)c2cc(S(N)(=O)=O)c(Cl)cc2NC1C` (configuration not stated) registered a growth, % of control of 72.5%. With `CN(C)c1nc(N(C)C)nc(N(C)C)n1`, the growth, % of control amounted to 101%. `CS(=O)(=O)Nc1ccc([N+](=O)[O-])cc1Oc1ccccc1` returned a growth, % of control of 92.7%.

Consider `COc1cc2nc(N3CCN(C(=O)c4ccco4)CC3)nc(N)c2cc1OC`, for which the growth, % of control was 2.87%.

A short description of the next test: High-throughput drug toxicity screening in the BPDCN cell line Gen2.2 (AID 1224824).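 Note: cells exposed to compounds for 48 h before reading.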 To be noted: Gen2.2 BPDCN cells; at 45.8 µM (top of the series) unless noted. Put shortly: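 Gen2.2 cells, 500 per well in phenol red-free RPMI with 10% FBS, exposed to compounds 48 h at 37 C, 5% CO2; viability by CellTiter-Glo luminescence. Percent activity scaled to DMSO (100%) and 9.2 uM bortezomib final (0%).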
`CCCNCC(O)COc1ccccc1C(=O)CCc1ccccc1` (configuration not stated): the cell viability, % of control (lower = more cytotoxic) was 6.23%. On to `Cc1cnc(C(=O)NCCc2ccc(S(=O)(=O)NC(=O)NC3CCCCC3)cc2)cn1`, for which the cell viability, % of control (lower = more cytotoxic) worked out at 112%. Consider `O=C(C1CCCCC1)N1CC(=O)N2CCc3ccccc3C2C1` (configuration not stated), for which the cell viability, % of control (lower = more cytotoxic) worked out at 246%. In the case of `NC12CC3CC(CC(C3)C1)C2`, the cell viability, % of control (lower = more cytotoxic) amounted to 60.9%. Take `Nc1nc2c(ncn2COC(CO)CO)c(=O)[nH]1`: the cell viability, % of control (lower = more cytotoxic) is 5.03%. Same read-out and setting: as for `C[C@H]1c2cccc(O)c2C(O)=C2C(=O)[C@]3(O)C(O)=C(C(N)=O)C(=O)[C@@H](N(C)C)[C@@H]3[C@@H](O)[C@@H]21`, the figure is 12.3%.

Consider `CC1COc2c(N3CCN(C)CC3)c(F)cc3c(=O)c(C(=O)O)cn1c23` (configuration not stated), for which the cell viability, % of control (lower = more cytotoxic) stood at 147%.

With `NCCc1cnc[nH]1`, the cell viability, % of control (lower = more cytotoxic) was 166%.

On to `CN1CCN(C2=Nc3cc(Cl)ccc3Nc3ccccc32)CC1`, for which the cell viability, % of control (lower = more cytotoxic) came to 121%. Turning to `CC(C)(C)C(=O)Oc1ccc(S(=O)(=O)Nc2ccccc2C(=O)NCC(=O)O)cc1`, the cell viability, % of control (lower = more cytotoxic) amounted to 103%.

Consider `NC(CO)C(=O)NNCc1ccc(O)c(O)c1O` (configuration not stated), for which the cell viability, % of control (lower = more cytotoxic) was 86.9%. The same measure, in the same setting: to `CN(Cc1cnc2nc(N)nc(N)c2n1)c1ccc(C(=O)N[C@@H](CCC(=O)O)C(=O)O)cc1` belongs 70%; to `CC1(CN2CCC(n3c(=O)[nH]c4ccccc43)CC2)OCc2ccccc2-n2cccc21` (configuration not stated), 137%. For `OCCN1CCN(CCCN2c3ccccc3Sc3ccc(C(F)(F)F)cc32)CC1`, the cell viability, % of control (lower = more cytotoxic) was determined as 85.8%. For the molecule `Fc1ccc([C@@H]2CCNC[C@H]2COc2ccc3c(c2)OCO3)cc1`, the cell viability, % of control (lower = more cytotoxic) worked out at 66.2%. In the case of `CN1C(C(=O)Nc2ccccn2)=C(O)c2ccccc2S1(=O)=O`, the cell viability, % of control (lower = more cytotoxic) was 61.5%.

On to `CCOC(=O)C(C)(C)Oc1ccc(Cl)cc1`, for which the cell viability, % of control (lower = more cytotoxic) is 163%. For the molecule `Cc1cc(C(C)(C)C)c(O)c(C)c1CC1=NCCN1`, the cell viability, % of control (lower = more cytotoxic) came out at 97.9%. For the molecule `O=c1[nH]cc(F)c(=O)[nH]1`, the cell viability, % of control (lower = more cytotoxic) came out at 118%. Regarding `CC(=O)OCC(CCn1cnc2cnc(N)nc21)COC(C)=O`, the cell viability, % of control (lower = more cytotoxic) was determined as 153%. As to `CCOC(=O)Nc1ccc(NCc2ccc(F)cc2)nc1N`, the cell viability, % of control (lower = more cytotoxic) is 166%.

In the case of `Cc1cn([C@H]2C[C@H](N=[N+]=[N-])[C@@H](CO)O2)c(=O)[nH]c1=O`, the cell viability, % of control (lower = more cytotoxic) is 59.6%. For the molecule `O=C(c1ccc(OCCN2CCCCC2)cc1)c1c(-c2ccc(O)cc2)sc2cc(O)ccc12`, the cell viability, % of control (lower = more cytotoxic) came out at 67.1%. Still for that read-out and setting: to `NC(=O)NO` belongs 4.63%; to `CN1C2CCC1CC(OC(=O)C(CO)c1ccccc1)C2` (configuration not stated), 172%. Still for that read-out and setting: to `CCCCc1oc2ccccc2c1C(=O)c1cc(I)c(OCCN(CC)CC)c(I)c1` belongs 84.7%; to `COc1cc2nc(N(C)CCCNC(=O)C3CCCO3)nc(N)c2cc1OC` (configuration not stated), 230%.

Regarding `COc1ccccc1OCCNCC(O)COc1cccc2[nH]c3ccccc3c12` (configuration not stated), the cell viability, % of control (lower = more cytotoxic) stood at 167%. As to `CC(C)Cc1ccc(C(C)C(=O)O)cc1` (configuration not stated), the cell viability, % of control (lower = more cytotoxic) stood at 116% [at 23.2 µM]. Consider `Cc1ccccc1N1C(=O)c2cc(S(N)(=O)=O)c(Cl)cc2NC1C` (configuration not stated), for which the cell viability, % of control (lower = more cytotoxic) stood at 73.5%. As to `CN(C)c1nc(N(C)C)nc(N(C)C)n1`, the cell viability, % of control (lower = more cytotoxic) was 97.5%. Still for that read-out and setting: as for `CS(=O)(=O)Nc1ccc([N+](=O)[O-])cc1Oc1ccccc1`, the figure is 111%; as for `OCCN(CCO)c1nc(N2CCCCC2)c2nc(N(CCO)CCO)nc(N3CCCCC3)c2n1`, 130%. Regarding `COc1cc2nc(N3CCN(C(=O)c4ccco4)CC3)nc(N)c2cc1OC`, the cell viability, % of control (lower = more cytotoxic) is 8.89%.
